Measurements as given in PubChem BioAssay (NCATS).
Records with an inconclusive call do not appear. A call without a number means that no potency is given here. Unmarked numbers belong to inactive results. Calls of active or inactive are those of the source. Calls come from the whole dose curve; as a rule, active = well fitted inhibition curve with a large enough effect; inconclusive = small, poorly fitted or top-dose-only effect; inactive = flat fitted curve, though single readings scatter. Non-standard residues stand in square brackets, D forms with d. Residues, ends and D or L forms follow the SMILES beside them. *: point of attachment. Nva = CCC[C@H](N)C(=O)O; Cbz = O=C(OCc1ccccc1)*

Legend:
[1] = system: KB-3-1; experiment: Cytotoxic Profiling of Annotated Libraries Using Quantitative High-Throughput Screening (AID 1296008); settings: Five cell lines viability, CellTiter-Glo ATP luminescence, 48-72 h; max response: stronger effect = lower value
Summary of the method: (§1)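 Cytotoxicity was measured as CellTiter-Glo ATP luminescence, read after 10 min at room temperature. Compound treatment of the cells lasted 48 or 72 hr at 37 degrees Celsius in a qHTS format.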

[2] = system: NIH3T3; experiment: as above; settings: Five cell lines viability, CellTiter-Glo ATP luminescence, 48-72 h; max response: stronger effect = lower value
Summary of the method: as §1

[3] = system: MCC-13; experiment: qHTS assay to identify novel small-molecules to repurpose for Merkel cell carcinoma treatment (AID 1296009); settings: MCC and control cell lines, CellTiter-Glo viability, 72 h; series mostly up to 46 µM
Summary of the method: (§2)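 After compound transfer in DMSO, plates were kept 72 hr at 37 degree celsius. Luminescent ATP signal from CellTiter-Glo served as viability measure, normalized against DMSO and no-cell controls.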

[4] = system: MCC-26; experiment: as above; settings: MCC and control cell lines, CellTiter-Glo viability, 72 h; series mostly up to 46 µM
Summary of the method: as §2

[5] = system: MKL-1; experiment: as above; settings: MCC and control cell lines, CellTiter-Glo viability, 72 h; series mostly up to 46 µM
Summary of the method: as §2

[6] = system: MKL-2; experiment: as above; settings: MCC and control cell lines, CellTiter-Glo viability, 72 h; series mostly up to 46 µM
Summary of the method: as §2

[7] = system: UISO; experiment: as above; settings: MCC and control cell lines, CellTiter-Glo viability, 72 h; series mostly up to 46 µM
Summary of the method: as §2

[8] = system: NIH3T3; experiment: as above; settings: MCC and control cell lines, CellTiter-Glo viability, 72 h; at 44.8 µM (top of the series) unless noted
Summary of the method: as §2
Note: nearly all actives have a fitted effect of over 60% in size.
Potency is the fitted concentration of half-maximal effect.

| Compound | Potency [1] | Potency [2] | Potency [3] | Potency [4] | Potency [5] | Potency [6] | Potency [7] | max response [1] [%] | max response [2] [%] | outcome [2] | outcome [8] | outcome [1] |
| --- | --- | --- | --- | --- | --- | --- | --- | --- | --- | --- | --- | --- |
| O=C1NC(=O)C(=Cc2ccc3nccc(-c4ccncc4)c3c2)S1 | 0.148 µM (active) | 0.209 µM (active) | 1.87 µM (active) | 2.96 µM (active) | 1.48 µM (active) | 0.469 µM (active) | 0.743 µM (active) |  |  |  |  |  |
| CC(C)(C)[N+]([O-])=Cc1ccc(S(=O)(=O)O)cc1S(=O)(=O)O |  |  | inactive | inactive | inactive | inactive | inactive | 9.38 | 0.254 |  |  |  |
| C[C@H]1O[C@H](O[C@H]2[C@H](O)[C@@H](O)[C@@H](O[C@H]3[C@H](O)[C@@H](O)C(O)O[C@H]3CO)O[C@H]2CO)[C@H](O)[C@@H](O)[C@H]1N[C@H]1C=C(CO)[C@@H](O)[C@H](O)[C@@H]1O (stereo not given in full) |  |  | inactive | inactive | inactive | inactive | inactive | 4.29 | -1.18 |  |  |  |
| O=C(O)C(=O)Nc1cccc(C2=NN=N[N]2)c1 |  |  | inactive | inactive | inactive | inactive | inactive | 7.57 | -1.86 |  |  |  |
| O=c1ccn([C@@H]2O[C@H](CO)[C@H](O)[C@@H]2F)c(=O)[nH]1 |  |  | inactive | inactive | inactive | inactive | inactive | 5.55 | 2.94 |  |  |  |
| CCC[C@@H](C=O)NC(=O)[C@H](CC(C)C)NC(=O)[C@H](CC(C)C)NC(=O)OCc1ccccc1 (Cbz-Leu-Leu-[Nva]-aldehyde) | 2.96 µM (active) | 14.8 µM (active) | 3.32 µM (active) | 3.32 µM (active) | 1.32 µM (active) | 0.833 µM (active) | 2.64 µM (active) |  |  |  |  |  |
| C=C1CCC2[C@](C)(CO)C(O)CC[C@]2(C)C1CC=C1C(=O)OCC1O (stereo not given in full) |  |  | inactive | inactive | inactive | inactive | inactive | 8.99 | 3.77 |  |  |  |
| CC[C@H]1OC(=O)[C@H](C)[C@@H](O[C@H]2C[C@@](C)(OC)[C@@H](O)[C@H](C)O2)[C@H](C)[C@@H](O[C@@H]2O[C@H](C)C[C@H](N(C)C)[C@@H]2O)[C@](C)(OC)C[C@@H](C)C(=O)[C@H](C)[C@@H](O)[C@]1(C)O |  |  | inactive | inactive | inactive | inactive | inactive | -5.56 |  | inactive | inactive |  |
| OCC(O)C(O)C(O)CO (stereo not given) |  |  | inactive | inactive | inactive | inactive | inactive | -4.24 | 2.68 |  |  |  |
| C[C@H](NCc1ccc2c(c1)nc(NC(=O)c1ccc(-c3cn[nH]c3)s1)n2CCc1ccccc1)C(C)(C)C | 1.05 µM (active) | 2.64 µM (active) | 10.5 µM (active) | 10.5 µM (active) | 2.35 µM (active) | 5.9 µM (active) | 6.62 µM (active) |  |  |  |  |  |
| CC(=O)OCC(=O)[C@@]12N=C(C)O[C@H]1C[C@H]1[C@@H]3CCC4=CC(=O)C=C[C@]4(C)[C@@H]3[C@@H](O)C[C@@]12C |  |  | inactive | inactive | inactive | inactive | inactive | 7.6 | -3.36 |  |  |  |
| C=C[C@@H]1CN2CCC1C[C@H]2[C@H](O)c1ccnc2ccc(OC)cc12 (stereo not given in full) |  |  | inactive | inactive | inactive | inactive | inactive | -2.72 | 3.02 |  |  |  |
| Cc1ccccc1C(=O)Nc1ccc(C(=O)N2CCCC(O)c3cc(Cl)ccc32)c(C)c1 (stereo not given) |  |  | inactive | inactive | inactive | inactive | inactive |  | -21 |  |  | inactive |
| COc1cc([C@@H]2c3cc4c(cc3[C@@H](O[C@@H]3O[C@@H]5CO[C@@H](c6cccs6)O[C@@H]5[C@H](O)[C@@H]3O)[C@H]3COC(=O)[C@H]23)OCO4)cc(OC)c1O | 0.743 µM (active) | 0.132 µM (active) | 1.66 µM (active) | 2.35 µM (active) | 0.235 µM (active) | 0.118 µM (active) | 1.87 µM (active) |  |  |  |  |  |
| CC[C@H](CC[C@@H](C)[C@H]1CC[C@H]2[C@@H]3CC=C4C[C@@H](O)CC[C@]4(C)[C@@H]3CC[C@]12C)C(C)C |  |  | inactive | inactive | inactive | inactive | inactive | -7.92 | 4.37 |  |  |  |
| O=C(C=Cc1ccc(CN(CCO)CCc2c[nH]c3ccccc23)cc1)NO | 0.264 µM (active) | 1.05 µM (active) | 1.66 µM (active) | 1.18 µM (active) | 0.418 µM (active) | 0.105 µM (active) | 1.18 µM (active) |  |  |  |  |  |
| COc1ccnc2[nH]cc(C(=O)C(=O)N3CCN(C(=O)c4ccccc4)C[C@@H]3C)c12 |  |  | inactive | inactive | inactive | inactive | inactive | 3.92 | -11.5 |  |  |  |
